Reference: ChEMBL document CHEMBL3988442, “University of Dundee, Small-Polar-MMV Screening Library” (2021)
Hit rate of the full screen: of about 69,000 compounds, about 950 (1.4%) showed an effect of 50% or more. Many of the other results were omitted from the sample, so strong results are more common in it than they were.

These compounds were tested on Mycobacterium tuberculosis (assay: Cornell M. t heat shock assay; note: in the data most compounds retested in dose-response had high values).
Assay type: functional, organism-based
Design: dose or concentration left out as unconfirmed

Point of comparison: `CNC(=O)CN1CCOCC2(CCCN(Cc3ccsc3)C2)C1.O=C(O)C(F)(F)F.O=C(O)C(F)(F)F` (stereo not given), “Percent Effect” value -10.69%. Against it:
- CCC(C)Oc1ccc(CNCCNC(C)=O)cc1Cl (stereo not given) — higher, -0.254%
- CCC(C)Oc1ccc(CNCCNS(C)(=O)=O)cc1Cl (stereo not given) — higher, 14.23%
- CCC(C)Oc1ccc(CNCCc2c[nH]cn2)cc1Cl (stereo not given) — higher, 101.9%
- COCCCN(CCOC)Cc1nc2c(cnn2C)c(=O)[nH]1 — higher, 18.48%
- COCCN(CCOC)Cc1nc2c(cnn2C)c(=O)[nH]1 — higher, -10.64%
- COCCN(CCc1ccccc1)Cc1nc2c(cnn2C)c(=O)[nH]1 — higher, 50.74%
- CN(CCCc1ccccc1)Cc1nc2c(cnn2C)c(=O)[nH]1 — higher, 59.96%
- CN(CCc1ccccc1)Cc1nc2c(cnn2C)c(=O)[nH]1 — higher, 14.44%
- CN(CCCOc1ccccc1)Cc1nc2c(cnn2C)c(=O)[nH]1 — higher, -3.727%
- CNC(=O)CN1CCOCC12CCN(Cc1ccncc1)CC2.O=C(O)C(F)(F)F.O=C(O)C(F)(F)F — lower, -37.23%
- CN(C)CCO[C@@H]1CC[C@H]2[C@H]1OCCN2C(=O)c1ccnnc1.O=C(O)C(F)(F)F — lower, -33.17%
- COc1nccnc1-c1cc(NC2CCCC2)nc2[nH]ccc12 — higher, 103.35%
- COc1cc(-c2cc(NC3CCCC3)nc3[nH]ccc23)nc(N)n1 — higher, 101.075%
- COc1nccnc1-c1cc(NC2CCNCC2)nc2[nH]ccc12 — lower, -16.125%
- COc1ncc(-c2ccc(O)cc2)c(OC)n1 — higher, -3.595%
- Nc1ccnc(-c2cc(NC3CCNCC3)nc3[nH]ccc23)c1 — higher, 14.8%
- COc1ncc(-c2cc(NCCN(C)C)nc3[nH]ccc23)c(OC)n1 — lower, -24.47%
- COc1ncc(-c2cc(NC3CCCC3)nc3[nH]ccc23)c(OC)n1 — higher, 102%
- CNc1cc(C)nc(-c2cc(NC3CCNCC3)nc3[nH]ccc23)n1 — lower, -20.27%
- FC(F)(F)c1ccc(-c2cc(NC3CCNCC3)nc3[nH]ccc23)nc1 — higher, 16.27%
- O=C(O)C(F)(F)F.O=C(c1ccno1)N1CC[C@@H]2O[C@@H](COCCN3CCCC3)CC[C@@H]21 — higher, -5.47%
- C[C@H]1CN2C[C@H](O)CC2CN1Cc1ccc2nccnc2c1.Cl (stereo not given in full) — higher, 2.113%
- O=C(O)C(F)(F)F.O=C(O)C(F)(F)F.c1ccc(OC[C@]23COC[C@H]2CN(C2CCOCC2)C3)nc1 — higher, -7.98%
- Cc1ccc(CN(C)C(=O)CN2CCCC2c2cnn(C)c2)o1 (stereo not given) — higher, 15.31%
- CC1=N[C@@]2(CC[C@@H]3CN(Cc4cccc(Cl)c4)C[C@@H]32)C(=O)N1CC1CC1.O=C(O)C(F)(F)F — higher, 3.209%
- CN(C)S(=O)(=O)N1C[C@H]2C[C@H](C(=O)NCc3ccccc3)[C@@H](C1)O2 — lower, -32.32%
- Cc1nc(CN2CCC3(CCCN(Cc4cccnc4)C3)C2=O)cs1.O=C(O)C(F)(F)F.O=C(O)C(F)(F)F.O=C(O)C(F)(F)F (stereo not given) — lower, -21.24%
- CCO[C@H]1CN(CC2CCOCC2)[C@@H]2CCCO[C@H]12.O=C(O)C(F)(F)F — higher, 43.93%
- Cc1noc(C)c1C(=O)N1C[C@H]2CC[C@@H]1CN(c1cnccn1)C2 — higher, -7.98%
- O=S(=O)(NCCCN1CCCC1)c1cc(F)cc(F)c1 — higher, -10.46%
- COCCN1C(=O)C2(CCN(CC3CC3)CC2)c2ccccc21.O=C(O)C(F)(F)F — higher, 22.29%
- CCc1[nH]c2c(CNC(=O)C3CNC(=O)C3)cc(C)cc2c1C (stereo not given) — higher, 7.867%
- CCc1[nH]c2c(CNc3cnccn3)cc(F)cc2c1C — higher, 27.04%
- CCc1[nH]c2c(CNc3nc(C)cc(NC)n3)cc(C)cc2c1C — higher, 100.6%
- CCc1[nH]c2c(CNc3nccc(N)n3)cc(C)cc2c1C — higher, 83.04%
- CNc1nc(C)cc(NCc2cc(C)cc3c(C)c(C)[nH]c23)n1 — higher, 64.43%
- CCc1[nH]c2c(CNc3nccc(N)n3)cc(F)cc2c1C — higher, 15.63%
- CCc1[nH]c2c(CNc3cncc(C(=O)OC)n3)cc(C)cc2c1C — higher, 0.7071%
- Cc1cc(CNc2nccc(N)n2)c2[nH]c(C)c(C)c2c1 — higher, 6.431%
- CNc1cc(C)nc(NCc2cc(C)cc3c(C)c(C)[nH]c23)n1 — higher, 35.24%
- CCc1[nH]c2c(CNc3cc(C)nc(NC)n3)cc(C)cc2c1C — higher, 100.4%
- Cc1cc(CNc2cncc(C(=O)N(C)C)n2)c2[nH]c(C)c(C)c2c1 — lower, -11.36%
- CCc1[nH]c2c(CNc3cncc(C(=O)N(C)C)n3)cc(C)cc2c1C — higher, -0.9488%
- COCC1c2c(cnn2CC2CC2)CCN1Cc1ccsc1.O=C(O)C(F)(F)F.O=C(O)C(F)(F)F (stereo not given) — lower, -18.97%
- O=C(O)C(F)(F)F.O=C(O)C(F)(F)F.O=C(O)C(F)(F)F.c1ccc(CN2CC[C@]3(C[C@@H](Oc4ccccn4)CO3)C2)nc1 — lower, -28.12%
- Cl.Cl.c1cnc(NCc2cncc3c2CCN(CC2CC2)C3)nc1 — higher, -5.572%
- Cc1ncsc1-c1nnc(C2CCCN2C(=O)CCn2cccn2)o1 (stereo not given) — higher, 13.77%
- Cc1nnc(N2CC[C@H]3C[C@H](C(=O)N4CCOCC4)O[C@H]3C2)s1.O=C(O)C(F)(F)F — higher, 5.897%
- CC(C)CNC(=O)N1CC[C@@H]2CN(Cc3cccnc3)S(=O)(=O)[C@@H]2CC1.O=C(O)C(F)(F)F — higher, 36.35%
- COc1ccc(CN2CCCC3(CCN(c4ccsc4)C3=O)C2)cc1.O=C(O)C(F)(F)F (stereo not given) — higher, 27.7%
- Cn1cc(C2CC(=O)NC23CCN(Cc2ccncc2)CC3)cn1.O=C(O)C(F)(F)F.O=C(O)C(F)(F)F (stereo not given) — lower, -12.84%
- O=C(N[C@@H]1CN(Cc2ccoc2)[C@@H]2CCCO[C@@H]21)C1CC1.O=C(O)C(F)(F)F — higher, -3.228%
- CCNC(=O)Cc1ccc(NC(=O)NC(CC)c2ccncc2)cc1 (stereo not given) — higher, -2.186%
- CCC(NC(=O)Nc1ccc(OC)c(C)c1)c1noc(C)n1 (stereo not given) — higher, 14%
- CCC(NC(=O)Nc1ccc(OC)c(C)c1)c1ccncc1 (stereo not given) — higher, 91.94%
- Cc1oncc1C(=O)N1CCc2ncnc(-c3cnn(C)c3)c2CC1.O=C(O)C(F)(F)F — lower, -24.59%
- O=C1CC(NCc2ncc[nH]2)CN1CCc1cccc(Cl)c1 (stereo not given) — higher, 14%
- Clc1cccc(N2CCC(NCc3ncc[nH]3)C2)c1 (stereo not given) — higher, 62.08%
- Clc1cccc(N2CCC(NCc3cc[nH]n3)C2)c1 (stereo not given) — higher, -2.653%
- Cc1ncsc1C(=O)NCCn1nc(C2CCNC2)c2cccnc21.Cl (stereo not given) — higher, -3.491%
- Cc1ccc(CCNc2nc(-c3ccncc3)nc3c2CCNCC3)o1 — higher, 6.799%
- c1ccc2c(c1)CN(c1ncnc3sc4c(c13)CCNC4)CCO2 — higher, 1.883%
- c1ccc(OCCNc2ncnc3sc4c(c23)CCNC4)cc1 — higher, 56.72%
- Oc1ccccc1N1CCN(c2ncnc3sc4c(c23)CCNC4)CC1 — lower, -21.81%
- Cc1nonc1OCCNc1ncnc2sc3c(c12)CCNC3 — higher, 19.66%
- Cc1ccc(CCNc2ncnc3sc4c(c23)CCNC4)o1 — higher, 98.95%
- COc1ccc(C2=CNC(C(F)(F)F)=CC2N)cc1 (stereo not given) — higher, 1.706%
- Cc1csc(CN2CCn3c(COc4cccnc4)cnc3C2C)n1.O=C(O)C(F)(F)F.O=C(O)C(F)(F)F (stereo not given) — higher, 18.26%
- Cc1ccsc1C(=O)N1C[C@@H]2CN(Cc3ccoc3)CCO[C@@H]2C1.O=C(O)C(F)(F)F — higher, -4.487%
- O=C(O)C(F)(F)F.O=C(c1ccc[nH]1)N1CCn2cc(Cn3cccn3)nc2C1 — higher, -0.1806%
- CN(C)c1ccccc1CN1CCC(N2CCCC2=O)CC1 — higher, -7.548%
- O=C(N1CCCC1)N1CCC[C@]2(C[C@@H](Oc3ncccc3F)CO2)C1.O=C(O)C(F)(F)F — higher, -4.547%
- COC(=O)CNC(=O)CC1COc2ccc(C(=O)N(C)C)cc2N1C (stereo not given) — higher, 7.778%
- CN(C)C(=O)c1ccc2c(c1)N(C)C(CC(=O)NCc1ccno1)CO2 (stereo not given) — higher, 79.27%
- CN(C)C(=O)c1ccc2c(c1)N(C)C(CC(=O)NCc1ncc[nH]1)CO2 (stereo not given) — higher, -1.035%
- CCOc1ncccc1NC(=O)c1sccc1C — higher, 102.4%
- CCOc1ncccc1NC(=O)c1cc(C)sc1C — higher, 19.66%
- CCOc1ncccc1NC(=O)c1cccs1 — lower, -26.07%
- Cl.NC1CCc2nc(-c3ccncc3)nc(Nc3cccc(F)c3)c2C1 (stereo not given) — higher, 82.22%
- O=C(Nc1cccc(F)c1)NC1CCN(Cc2ccncc2)CC1 — higher, -8.889%
- c1cc(-c2nc3c(c(NCCn4ccnn4)n2)CCNCC3)ccn1 — lower, -28.7%
- Cc1sc2c(C3CCNCC3)nc(Nc3cccc(F)c3)n2c1C.Cl — higher, 26.64%
- CCOCCNc1nc(-c2ccncc2)nc2c1CCNCC2 — higher, -10.32%
- O=C(c1cccnc1O)N1CCN(CCc2cccs2)CC1 — higher, 3.025%
- O=C(O)C(F)(F)F.O=C(c1cnccn1)N1CCCC2(CCN(c3ccccn3)C2)C1 (stereo not given) — lower, -26.38%
- Cc1ccc(CN(Cc2ncc[nH]2)C2CC(C)(C)NC(C)(C)C2)o1.O=C(O)CC(O)(CC(=O)O)C(=O)O — higher, 28.54%
- O=C(O)C(F)(F)F.O=C(c1ccno1)N1CCc2ncnc(-c3ccncc3)c2CC1 — higher, 1.058%
- Cc1ccoc1C(=O)N1CCn2nnc(COc3cccnc3)c2C1.O=C(O)C(F)(F)F — lower, -27.69%
- O=C(O)C(F)(F)F.O=C(O)C(F)(F)F.O=C(c1ccnnc1)N1CCN2C[C@H](OCc3cccnc3)C[C@H]2C1 — higher, -1.051%
